These results are taken from the supplement of paper PMC6555819.

Common to all, as to assay: PBM binding z-score (relative to random genomic background probes); higher = stronger binding; sequences stand for … in GC…GCGATTGACAGCGTAGAATGAAGG
The subject of experiment [1] is PPARg:RXRa DBDmut IVT, anti-RXR (DBD mutation: RXRa K156A/R161A, NR concentration 270 nM, RXRa partner concentration 90 nM). The essentials:
(§1)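 For binding z-scores, the reference was random background probes on custom Agilent 4×180K protein-binding microarrays. These arrays were incubated 1 h with ligand-free nuclear receptor dimers in PBS pH 7.4, 2% milk, 0.02% Triton X-100, 1 mM DTT, 0.2 mg/mL BSA and 0.4 mg/ml salmon testes DNA. Fluorescence was scanned after antibody detection of each partner (one per run) and regression-normalized.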

The test system of experiment [2] is PPARg:RXRa IVT, anti-PPARg (NR concentration 270 nM, RXRa partner concentration 90 nM). In outline:
as §1

The test system of experiment [3] is PPARg DBDmut:RXRa IVT, anti-PPARg (DBD mutation: PPARg1 K132A/R137A, NR concentration 270 nM, RXRa partner concentration 90 nM). In outline: as §1
Experiment [4] relates to PPARg DBDmut IVT, anti-PPARg (DBD mutation: PPARg1 K132A/R137A, NR concentration 270 nM). In outline: as §1
Experiment [5] concerns PPARg homodimer (NR concentration 180 nM). The essentials: as §1
For experiment [6], the system named is PXR:RXRa (NR concentration 270 nM, RXRa partner concentration 90 nM). The essentials:
as §1

Experiment [7] relates to PXR homodimer (NR concentration 270 nM). The essentials:
as §1

In experiment [8] the test system is RARa:RXR (NR concentration 270 nM, RXRa partner concentration 90 nM). In outline: as §1
Experiment [9] deals with RARa homodimer (NR concentration 270 nM). The essentials:
as §1

In experiment [10] the test system is RARb:RXRa (NR concentration 270 nM, RXRa partner concentration 90 nM). The essentials:
as §1

Experiment [11] relates to RARb homodimer (NR concentration 270 nM). In outline:
as §1

The subject of experiment [12] is RARg:RXRa (NR concentration 270 nM, RXRa partner concentration 90 nM). The essentials: as §1
Experiment [13] has as its system RARg homodimer (NR concentration 270 nM). The essentials:
as §1

In experiment [14] the test system is RXRa DBDmut IVT, anti-RXR (DBD mutation: RXRa K156A/R161A, NR concentration 90 nM). In outline: as §1
Experiment [15] deals with RXRa homodimer (NR concentration 180 nM). In outline: as §1
Experiment [16] has as its system THRa:RXRa (NR concentration 90 nM, RXRa partner concentration 90 nM). In outline: as §1
For experiment [17], the system named is THRa homodimer (NR concentration 90 nM). The essentials: as §1
In experiment [18] the test system is VDR:RXRa (NR concentration 270 nM, RXRa partner concentration 90 nM). In outline: as §1
Experiment [19] deals with VDR homodimer (NR concentration 270 nM). The essentials: as §1

As for GGAACGAGGGCAAAGTTGATATCATCTGTCGACG, the PBM binding z-score in experiment [1] was 3.87; in experiment [2], 4.19; in experiment [3], 0.622; in experiment [4] it was 0.251; in [5], 0.45; in [6] it was 1.18. The PBM binding z-score in experiment [7] came out at 0.208; in [8], 1.62; in experiment [9], 0.254; in experiment [10] it was 2.32; in experiment [11], 1.26; in experiment [12] it was 2.14. Moreover, the PBM binding z-score in experiment [13] stood at 1.97; in experiment [14], 2.81; in experiment [15], 1.96; in experiment [16], 1.32; in experiment [17] it was 0.0109; in experiment [18] it was 1.34. The PBM binding z-score in experiment [19] worked out at 1.29.
Turning to AATACACGGTCATCGTAGGCCAGAGTACGCACAG, the PBM binding z-score was found to be 0.462 in [1]; 1.62 in experiment [2]; 0.948 in experiment [3]; 0.51 in experiment [4]; 0.841 in experiment [5]; 0.356 in experiment [6]. Moreover, the PBM binding z-score in experiment [7] is 0.177; in [8] it was 0.83; in experiment [9] it was 0.727; in [10] it was 2.83; in [11], 2.36; in experiment [12] it was 2.06. Besides, the PBM binding z-score was 2.76 in [13]; 0.479 in experiment [14]; 1.07 in experiment [15]; 2.15 in [16]; -0.0649 in experiment [17]; 0.576 in experiment [18]. In addition, the PBM binding z-score in [19] was 0.733.
In the case of GCTAGCAGGCGATTTGGGTCACTCAATGACGGGC, the PBM binding z-score is 1.67 in [1]; 2.53 in experiment [2]; -0.476 in [3]; -0.307 in experiment [4]; -0.254 in experiment [5]; 0.00388 in experiment [6]. Besides, the PBM binding z-score in [7] was -0.474; in experiment [8], 0.575; in experiment [9] it was -0.848; in [10], 0.752; in [11], 1.23; in experiment [12], 0.467. For the same sequence, the PBM binding z-score in experiment [13] was 0.586; in [14], -0.454; in experiment [15] it was 0.643; in [16], 1.91; in experiment [17], 0.374; in experiment [18] it was -0.205. The same sequence came in with a PBM binding z-score in experiment [19] of -0.295.
As to TCTGATAGGTCAGTTGGTCAGCTAACGAGCTGCC, the PBM binding z-score in experiment [1] is 2.34; in experiment [2] it was 2.26; in experiment [3], -0.134; in experiment [4], 1.25; in experiment [5] it was 1.43; in experiment [6] it was 0.816. Also, the PBM binding z-score in [7] is -0.173; in experiment [8] it was 1.01; in [9] it was -0.0552; in [10], 3.63; in experiment [11], 2.94; in experiment [12] it was 3.32. In addition, the PBM binding z-score in experiment [13] was 4; in [14] it was 1.1; in experiment [15], 2.15; in experiment [16] it was 0.722; in [17] it was -0.367; in experiment [18], 0.777. The same sequence came in with a PBM binding z-score in [19] of -0.342.
As to CCGACTGGGGCATAAGGCTACCATAAGCCAGCCC, the PBM binding z-score in [1] was 2.4; in experiment [2], 2.19; in experiment [3] it was -1.08; in experiment [4], -1.23; in [5] it was 0.226; in [6], -0.731. Besides, the PBM binding z-score was -0.51 in experiment [7]; -0.184 in experiment [8]; 0.133 in experiment [9]; 0.337 in [10]; 0.172 in [11]; -0.0263 in [12]. Further, the PBM binding z-score in experiment [13] was 0.171; in experiment [14] it was -0.797; in [15] it was -0.16; in experiment [16], -0.225; in experiment [17], -0.406; in experiment [18] it was -0.694. In addition, the PBM binding z-score in [19] is -0.345.
With CCGACTAGGGCATAAGGTTACCATAAGCCAGCCC, the PBM binding z-score is 4.2 in [1]; 3.79 in [2]; -0.186 in experiment [3]; -0.826 in [4]; 1.57 in [5]; 0.295 in experiment [6]. The PBM binding z-score in experiment [7] is -0.287; in experiment [8], 1.7; in [9], -0.466; in experiment [10], 1.86; in [11] it was 1.76; in [12], 2.19. The PBM binding z-score in experiment [13] is 1.34; in experiment [14], -0.152; in [15], 1.35; in experiment [16], 2.17; in experiment [17] it was 1.08; in [18], 0.257. In experiment [19], the PBM binding z-score is -0.17.
For ATATGTAGGTTAGCTGGGGTCATTGAGACTAGGC, the PBM binding z-score in [1] worked out at 6.54; in experiment [2] it was 6.07; in [3] it was 2.23; in experiment [4], 1.29; in experiment [5], 2.75; in [6], 6.11. The PBM binding z-score in [7] was determined as 3.42; in experiment [8], 5.49; in experiment [9] it was 0.751; in experiment [10], 2.9; in experiment [11], 3.66; in experiment [12], 4.03. The PBM binding z-score worked out at 2.91 in experiment [13]; 1.82 in experiment [14]; 5.63 in experiment [15]; 4.83 in experiment [16]; 3.21 in [17]; 5.95 in experiment [18]. This sequence also had a PBM binding z-score in experiment [19] of 5.12.
